# In the supplement of paper PMC8728848:
# This is one part of a sample in which the strongest signals are shown more often than they occur.
# B1: ClecSol-Fc (Cryptosporidium parvum) (protein)
# chain: CPEGWISNGEKTRCFKLVTFDRPRTFSHGFKACNDLGGTEVETRRRNGSKETNEYPVTLASVYKLSDEEAIRRTLVEQGDIHKTANGCFVGLRKYAFFRYPPGWYWIDSGSPVSVRDSEINWTSSYNASWLLRFKFPFEKCGFFDIGGLGRRPCWLIDSELSCAVCGTVAYDSGGLNPNKYSELIKQTDEIISKEPKLDLPGYNNLNCTDAWENNLSVGLCQNVSNILDSAWSSYQSSLNFPSINFNWKEDSTNEGGDQVYHNSYLDLPRYKQKKTFYWDQDPGTIPALSDEMKLIGLSAQPTYHPLDRSSSGSFESDSTESGRANEERNDTLEEMIYKQSSDSIEDILVPVTKPIFSDYSSIGRNSGVEEVYSSNVSTISSKGVVFPNTTTSSDNDFTKNNPANSSKHTSTSTTTNTTTTTTRTTTTTTTTTTTTTTTTTTTTETTTTKKSTTATKNTTTT
# Tests used:
# Test in all cases: glycan array binding signal (z-score within array); higher = stronger binding
# Conditions in all cases: glycan notation: IUPAC condensed, linker removed
# [1] = biological target: Fuc(a1-2)Gal(b1-3)GalNAc(a1-3)[Fuc(a1-2)]Gal(b1-4)GlcNAc
# Summary of the method: (§1)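 The Consortium for Functional Glycomics database supplied 3228 glycan arrays, of which those lacking an available protein sequence were dropped. The binding signal, a within-array Z-score, was averaged across arrays of the same protein sequence and across linkers. Negative scores can be read as non-binding.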
# [2] = biological target: Fuc(a1-2)Gal(b1-3)GalNAc(b1-3)Gal(a1-4)Gal(b1-4)Glc
# Summary of the method: as §1
# [3] = biological target: Fuc(a1-2)Gal(b1-3)GlcNAc(b1-3)[Neu5Ac(a2-6)Gal(b1-4)GlcNAc(b1-6)]Gal(b1-4)Glc
# Summary of the method: as §1
# [4] = biological target: Fuc(a1-2)Gal(b1-4)GlcNAc(b1-3)Gal(b1-4)GlcNAc(b1-2)Man(a1-3)[Fuc(a1-2)Gal(b1-4)GlcNAc(b1-3)Gal(b1-4)GlcNAc(b1-2)Man(a1-6)]Man(b1-4)GlcNAc(b1-4)GlcNAc
# Summary of the method: as §1
# [5] = biological target: Fuc(a1-2)Gal(b1-4)GlcNAc(b1-6)GalNAc
# Summary of the method: as §1
# [6] = biological target: Fuc(a1-2)[Gal(a1-3)]Gal(b1-4)GlcNAc(b1-3)GalNAc
# Summary of the method: as §1
# [7] = biological target: Fuc(a1-2)[Gal(a1-3)]Gal(b1-4)GlcNAc(b1-3)[Fuc(a1-2)[Gal(a1-3)]Gal(b1-4)GlcNAc(b1-6)]GalNAc
# Summary of the method: as §1
# [8] = biological target: Fuc(a1-2)[GalNAc(a1-3)]Gal(b1-3)GlcNAc(b1-2)Man(a1-3)[Fuc(a1-2)[GalNAc(a1-3)]Gal(b1-3)GlcNAc(b1-2)Man(a1-6)]Man(b1-4)GlcNAc(b1-4)[Fuc(a1-6)]GlcNAc
# Summary of the method: as §1
# [9] = biological target: Fuc(a1-2)[GalNAc(a1-3)]Gal(b1-4)GlcNAc(b1-3)GalNAc
# Summary of the method: as §1
# [10] = biological target: Fuc(a1-2)[GalNAc(a1-3)]Gal(b1-4)[Fuc(a1-3)]GlcNAc
# Summary of the method: as §1
# [11] = biological target: Fuc(a1-3)[Gal(b1-4)]GlcNAc(b1-2)Man(a1-3)[Fuc(a1-3)[Gal(b1-4)]GlcNAc(b1-2)Man(a1-6)]Man(b1-4)GlcNAc(b1-4)[Fuc(a1-6)]GlcNAc
# Summary of the method: as §1
# [12] = biological target: Fuc(a1-3)[Gal(b1-4)]GlcNAc(b1-6)[Gal(b1-3)GlcNAc(b1-3)]Gal(b1-4)Glc
# Summary of the method: as §1
# [13] = biological target: Fuc(a1-3)[GalNAc(b1-4)]GlcNAc6S
# Summary of the method: as §1
# [14] = biological target: Gal(b1-3)[Fuc(a1-4)]GlcNAc(b1-2)Man
# Summary of the method: as §1
# [15] = biological target: Gal(b1-3)[Neu5Ac(a2-6)]GalNAc
# Summary of the method: as §1
# [16] = biological target: Gal(b1-3)[Neu5Ac(b2-6)]GalNAc
# Summary of the method: as §1
# [17] = biological target: Gal(b1-4)GlcNAc(b1-2)Man(a1-3)[GlcNAc(b1-4)][Gal(b1-4)GlcNAc(b1-2)Man(a1-6)]Man(b1-4)GlcNAc(b1-4)GlcNAc
# Summary of the method: as §1
# [18] = biological target: Gal(b1-4)GlcNAc(b1-2)[Gal(b1-4)GlcNAc(b1-6)]Man(a1-6)[Gal(b1-4)GlcNAc(b1-2)Man(a1-3)]Man(b1-4)GlcNAc(b1-4)[Fuc(a1-6)]GlcNAc
# Summary of the method: as §1
# [19] = biological target: Gal(b1-4)GlcNAc(b1-3)Gal(b1-4)GlcNAc(b1-2)[Gal(b1-4)GlcNAc(b1-3)Gal(b1-4)GlcNAc(b1-6)]Man(a1-6)[Gal(b1-4)GlcNAc(b1-3)Gal(b1-4)GlcNAc(b1-2)Man(a1-3)]Man(b1-4)GlcNAc(b1-4)GlcNAc
# Summary of the method: as §1
# [20] = biological target: Gal(b1-4)GlcNAc(b1-3)Gal(b1-4)GlcNAc(b1-3)Gal(b1-4)GlcNAc(b1-3)Gal(b1-4)GlcNAc(b1-3)Gal(b1-4)GlcNAc(b1-3)Gal(b1-4)GlcNAc(b1-2)Man(a1-3)[Gal(b1-4)GlcNAc(b1-3)Gal(b1-4)GlcNAc(b1-3)Gal(b1-4)GlcNAc(b1-3)Gal(b1-4)GlcNAc(b1-3)Gal(b1-4)GlcNAc(b1-3)Gal(b1-4)GlcNAc(b1-2)Man(a1-6)]Man(b1-4)GlcNAc(b1-4)GlcNAc
# Summary of the method: as §1
# [21] = biological target: Gal(b1-4)GlcNAc(b1-3)Gal(b1-4)GlcNAc(b1-3)[Gal(b1-4)GlcNAc(b1-3)Gal(b1-4)GlcNAc(b1-6)]GalNAc
# Summary of the method: as §1
# [22] = biological target: Gal(b1-4)GlcNAc(b1-3)Gal(b1-4)[Fuc(a1-3)]GlcNAc(b1-3)Gal(b1-4)[Fuc(a1-3)]GlcNAc
# Summary of the method: as §1
# [23] = biological target: Gal(b1-4)GlcNAc(b1-3)[GlcNAc(b1-6)]Gal(b1-4)GlcNAc
# Summary of the method: as §1
# Gal3S(b1-3)GalNAc = biological target: Gal3S(b1-3)GalNAc
# Summary of the method: as §1
# [24] = biological target: Gal3S(b1-4)[Fuc(a1-3)]GlcNAc
# Summary of the method: as §1
# GalNAc(b1-6)GalNAc = biological target: GalNAc(b1-6)GalNAc
# Summary of the method: as §1
# [25] = biological target: GlcNAc(a1-4)Gal(b1-4)GalNAc
# Summary of the method: as §1
# [26] = biological target: GlcNAc(a1-4)Gal(b1-4)GlcNAc(b1-3)Gal(b1-4)GlcNAc
# Summary of the method: as §1
# [27] = biological target: GlcNAc(a1-4)Gal(b1-4)GlcNAc(b1-3)Gal(b1-4)GlcNAc(b1-3)Gal(b1-4)GlcNAc
# Summary of the method: as §1
# [28] = biological target: GlcNAc(a1-4)Gal(b1-4)GlcNAc(b1-3)Gal(b1-4)[Fuc(a1-3)]GlcNAc(b1-3)Gal(b1-4)[Fuc(a1-3)]GlcNAc
# Summary of the method: as §1
binder,measurement,setting,value
B1,glycan array binding signal (z-score),[1],0.031
same,glycan array binding signal (z-score),[2],-0.029
same,glycan array binding signal (z-score),[3],-0.161
same,glycan array binding signal (z-score),[4],-0.154
same,glycan array binding signal (z-score),[5],0.51
same,glycan array binding signal (z-score),[6],0.003
same,glycan array binding signal (z-score),[7],0.705
same,glycan array binding signal (z-score),[8],-0.242
same,glycan array binding signal (z-score),[9],-0.169
same,glycan array binding signal (z-score),[10],-0.281
same,glycan array binding signal (z-score),[11],0.593
same,glycan array binding signal (z-score),[12],0.068
same,glycan array binding signal (z-score),[13],-0.242
same,glycan array binding signal (z-score),[14],-0.208
same,glycan array binding signal (z-score),[15],-0.235
same,glycan array binding signal (z-score),[16],-0.149
same,glycan array binding signal (z-score),[17],-0.166
same,glycan array binding signal (z-score),[18],-0.266
same,glycan array binding signal (z-score),[19],0.543
same,glycan array binding signal (z-score),[20],-0.15
same,glycan array binding signal (z-score),[21],-0.114
same,glycan array binding signal (z-score),[22],-0.22
same,glycan array binding signal (z-score),[23],-0.01
same,glycan array binding signal (z-score),Gal3S(b1-3)GalNAc,-0.101
same,glycan array binding signal (z-score),[24],0.021
same,glycan array binding signal (z-score),GalNAc(b1-6)GalNAc,-0.238
same,glycan array binding signal (z-score),[25],18.7
same,glycan array binding signal (z-score),[26],2.11
same,glycan array binding signal (z-score),[27],1.61
same,glycan array binding signal (z-score),[28],0.617
